Results taken from PubChem BioAssay AID1259349 (Broad Institute, 2017).
Where “and” joins values, the source holds several entries; their conditions need not be identical. Equal entries are not always repeated. Among all 17,000 compounds or so, about 1,100 (6.5%) were called active.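 How the source made its calls: active means z-score of -3 or lower, meaning strong loss of probe binding signal; inactive means the rest.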 Only a selection was taken, and actives are over-represented in it overall. Some compounds were tested as several samples or in several runs, with calls that do not always agree.

These compounds were tested against Insulin-degrading enzyme (Homo sapiens) (UniProt P14735) (assay: exo-site inhibitors of human IDE, primary screen, biochemical, fluorescence anisotropy, probe displacement (AID 1259349;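 further: His-tagged human IDE residues 42-1019 made in E. coli with 30 nM FL-6b probe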)). Conditions: purified IDE, FL-6b probe fluorescence polarization; at 20 µM; stronger effect = lower value.
Insulin-degrading enzyme (Homo sapiens), sequence (P14735 42-1019 limits assumed): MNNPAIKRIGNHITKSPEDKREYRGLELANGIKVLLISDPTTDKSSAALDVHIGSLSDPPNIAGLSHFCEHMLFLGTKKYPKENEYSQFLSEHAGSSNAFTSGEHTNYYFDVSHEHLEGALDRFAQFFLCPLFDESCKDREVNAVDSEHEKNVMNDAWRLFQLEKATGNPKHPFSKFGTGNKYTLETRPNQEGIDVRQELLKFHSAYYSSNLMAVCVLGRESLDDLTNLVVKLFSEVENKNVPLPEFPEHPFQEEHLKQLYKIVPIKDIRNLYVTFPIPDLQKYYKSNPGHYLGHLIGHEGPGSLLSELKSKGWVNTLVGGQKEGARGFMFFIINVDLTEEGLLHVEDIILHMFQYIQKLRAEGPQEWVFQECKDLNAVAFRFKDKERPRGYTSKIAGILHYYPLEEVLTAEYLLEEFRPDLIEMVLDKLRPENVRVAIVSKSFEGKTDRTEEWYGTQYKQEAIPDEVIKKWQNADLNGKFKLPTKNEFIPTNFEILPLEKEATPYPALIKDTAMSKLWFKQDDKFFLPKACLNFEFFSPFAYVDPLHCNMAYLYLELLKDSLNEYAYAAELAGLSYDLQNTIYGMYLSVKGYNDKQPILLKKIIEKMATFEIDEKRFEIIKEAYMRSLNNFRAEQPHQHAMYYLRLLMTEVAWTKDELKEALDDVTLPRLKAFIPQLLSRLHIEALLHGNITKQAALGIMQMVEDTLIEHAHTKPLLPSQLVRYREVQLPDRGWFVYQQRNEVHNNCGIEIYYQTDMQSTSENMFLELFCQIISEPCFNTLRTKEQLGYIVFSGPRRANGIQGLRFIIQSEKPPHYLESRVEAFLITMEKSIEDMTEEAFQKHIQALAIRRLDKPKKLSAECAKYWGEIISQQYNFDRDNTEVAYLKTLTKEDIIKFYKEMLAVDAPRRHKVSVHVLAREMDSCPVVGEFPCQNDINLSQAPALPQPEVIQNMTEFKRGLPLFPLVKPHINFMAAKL

Row | SMILES | z-score
1 | CN(C)C(=O)c1cccc(-c2ccc([C@H]3[C@@H](CO)N4C(=O)CN(C(=O)C5CC5)C[C@@H]34)cc2)c1 | 3.52 (inactive)
2 | Cc1cccc(-c2ccc(C3[C@H]4CNC[C@@H]3N4S(=O)(=O)c3ccccc3F)cc2)c1 (some centres not stated) | 5.33 (inactive) and 3.85 (inactive)
3 | COc1ccc(-c2ccc([C@H]3[C@H]4CN(C(=O)c5ccc6c(c5)OCO6)CCCCN4[C@H]3CO)cc2)cc1 | 0.126 (inactive)
4 | COc1ccccc1C#Cc1ccc([C@H]2[C@@H](C#N)N(C(=O)C3CCCCC3)[C@@H]2CO)cc1 | -7.41 (active)
5 | O=C(C1CC1)N1CCCCN2[C@H](CO)[C@H](c3ccc(-c4cccc(F)c4)cc3)[C@H]2C1 | -6.38 (active)
6 | O=C(C1CCC1)N1C[C@@H]2N[C@H](C1)C2c1ccc(-c2cncnc2)cc1 (some centres not stated) | 0.446 (inactive)
7 | COCC(=O)Nc1ccc2c(c1)OC[C@@H](C)N(Cc1ccccc1C(=O)O)C[C@@H](C)[C@H](OC)CN(C)C2=O | 1.82 (inactive)
8 | O=C(C1CCC1)N1CC(=O)N2[C@H](C1)[C@@H](c1ccc(-c3ccccc3F)cc1)[C@@H]2CO | -10.1 (active)
9 | O=C(C[C@@H]1C=C[C@@H](NC(=O)c2ccc3c(c2)OCO3)[C@H](CO)O1)NC1Cc2ccccc2C1 | 0.748 (inactive)
10 | C[C@H]1CN([C@@H](C)CO)S(=O)(=O)c2ccc(C#CC3(O)CCCC3)cc2O[C@@H]1CN(C)C(=O)Nc1cccc(F)c1 | -0.533 (inactive)
11 | CCCNC(=O)N1[C@@H]2Cn3c(ccc(-c4ccc(OC)cc4)c3=O)[C@H]1[C@@H](C(=O)NC1CCC1)[C@@H]2CO | -0.305 (inactive)
12 | O=C(CC1CC1)N1CC(=O)N2[C@H](CO)[C@H](c3ccc(C#Cc4ccc(F)cc4)cc3)[C@@H]2C1 | 3.38 (inactive)
13 | CCC(=O)N1CCCCN2[C@H](C1)[C@@H](c1ccc(/C=C/c3ccccc3)cc1)[C@@H]2CO | -7.21 (active)
14 | COCC#Cc1ccc([C@@H]2[C@H]3CN(C(=O)C4CCOCC4)CC(=O)N3[C@H]2CO)cc1 | 2.55 (inactive)
15 | Cc1noc(C)c1S(=O)(=O)N(C)C[C@H]1Oc2ccc(N(C)C)cc2C(=O)N([C@H](C)CO)C[C@@H]1C | -1.17 (inactive)
16 | Cc1ccc(-c2ccc([C@H]3[C@H](CO)N4CCCCN(Cc5cncnc5)C[C@@H]34)cc2)cc1 | 3.25 (inactive)
17 | C[C@@H](NC(=O)C[C@H]1CC[C@H]2[C@H](COc3ccc(NS(=O)(=O)c4ccc(Cl)cc4)cc3C(=O)N2C)O1)c1ccccc1 | 0.297 (inactive)
18 | O=C(Nc1cccc(F)c1)N1CC(=O)N2[C@H](C1)[C@H](c1ccc(-c3ccccc3F)cc1)[C@@H]2CO | 0.741 (inactive)
19 | OC[C@@H]1[C@@H](c2ccc(-c3ccccc3F)cc2)[C@@H]2CN(Cc3cncnc3)CCCCN12 | -0.419 (inactive)
20 | CC(C)C#Cc1ccc([C@@H]2[C@H]3CN(C(=O)NC(C)C)CCCCN3[C@H]2CO)cc1 | 1 (inactive)
21 | OC[C@H]1[C@@H](c2ccc(C#Cc3ccccc3F)cc2)[C@H]2CN(CC3CCOCC3)CCCCN21 | 0.86 (inactive)
22 | CS(=O)(=O)Nc1ccc2c(c1)[C@@H]1C[C@H](CC(=O)NCc3cc(F)ccc3F)O[C@@H](CO)[C@@H]1O2 | -0.994 (inactive)
23 | OC[C@H]1[C@@H](c2ccc(-c3ccccc3F)cc2)[C@@H]2CN(Cc3ccncc3)CCCCN12 | -0.42 (inactive)

Row | SMILES | z-score
24 | CC(C)(O)C#Cc1ccc([C@H]2[C@H]3CN(C(=O)c4ccncc4)CCCCN3[C@H]2CO)cc1 | 0.748 (inactive)
25 | COc1ccccc1NC(=O)N1CCCCN2[C@@H](CO)[C@@H](c3ccc(C#Cc4ccccc4)cc3)[C@@H]2C1 | -2.86 (inactive)
26 | Cc1ccccc1-c1ccc([C@H]2[C@@H](CO)N3C(=O)CN(C(=O)c4ccncc4)C[C@@H]23)cc1 | -3.52 (active)
27 | CCCNC(=O)N1[C@@H]2CNC[C@H]1C2c1ccc(-c2cccc(C)c2)cc1 (some centres not stated) | 0.449 (inactive) and -6.06 (active)
28 | N#C[C@H]1N[C@H](CO)[C@@H]1c1ccc(C#Cc2ccccc2F)cc1 | 0.0442 (inactive)
29 | O=C(c1cccnc1)N1CC(=O)N2[C@H](CO)[C@H](c3ccc(-c4cccnc4)cc3)[C@@H]2C1 | 1.98 (inactive)
30 | COc1ccc(-c2ccc(C3[C@@H]4CN(S(=O)(=O)c5cn(C)cn5)C[C@H]3N4)cc2)cc1 (some centres not stated) | 2.29 (inactive)
31 | CN(C)C(=O)c1cccc(-c2ccc(C3[C@@H]4CN(S(=O)(=O)c5ccc(F)cc5)C[C@H]3N4)cc2)c1 (some centres not stated) | 4.34 (inactive) and 3.12 (inactive)
32 | CCCNC(=O)N1[C@@H]2CNC[C@H]1C2c1ccc(-c2ccccc2)cc1 (some centres not stated) | 0.774 (inactive) and 1.73 (inactive)
33 | O=C1CN(S(=O)(=O)Cc2ccccc2)C[C@@H]2[C@@H](c3ccc(C#Cc4ccccc4)cc3)[C@@H](CO)N12 | -0.431 (inactive)
34 | O=C(Nc1ccc(F)cc1)N1CCCCN2[C@H](CO)[C@H](c3ccc(C#Cc4ccccc4)cc3)[C@H]2C1 | -0.00774 (inactive)
35 | CCCC#Cc1ccc([C@H]2[C@@H](CO)N3C(=O)CN(C(=O)c4ccncc4)C[C@@H]23)cc1 | 3.16 (inactive)
36 | C[C@@H]1CN([C@H](C)CO)C(=O)c2cc(NC(=O)Cc3ccccc3)ccc2O[C@@H](C)CCCCO[C@@H]1CN(C)Cc1ccncc1 | -1.57 (inactive)
37 | C/C=C/c1ccc([C@H]2[C@@H](CNC(=O)NC(C)C)N(C(=O)C3CCC3)[C@H]2CO)cc1 | 1.01 (inactive)
38 | O=C(Nc1ccc(C(F)(F)F)cc1)N1[C@@H]2CNC[C@H]1C2c1ccc(-c2ccncc2)cc1 (some centres not stated) | 3.1 (inactive) and 5.44 (inactive)
39 | CC(=O)NC[C@H]1[C@@H](c2ccc(C#CC(C)C)cc2)[C@@H](CO)N1Cc1ccccn1 | -1.78 (inactive)
40 | CN(C)C(=O)c1ccc(-c2ccc([C@H]3[C@H](CO)N4CCCCN(S(C)(=O)=O)C[C@@H]34)cc2)cc1 | 4.37 (inactive)
41 | O=S(=O)(c1ccccc1F)N1[C@@H]2CNC[C@H]1C2c1ccc(-c2cncnc2)cc1 (some centres not stated) | 2.04 (inactive)
42 | CCCN1C[C@@H](C)[C@@H](OC)CN(C)C(=O)c2cc(NC(=O)C3CCC3)ccc2OC[C@H]1C | -0.201 (inactive)
43 | O=C(Cc1ccccn1)N[C@H]1CC[C@H](CCNS(=O)(=O)c2cccc(F)c2)O[C@@H]1CO | 0.0602 (inactive)
44 | COc1ccc(-c2ccc3c(c2)[C@@H]2[C@@H](CCN2C(=O)c2cccc(F)c2)[C@H](CO)N3)cc1 | 1.25 (inactive)
45 | Cn1cnc(S(=O)(=O)N2C[C@@H]3N[C@H](C2)C3c2ccc(/C=C/c3ccccc3)cc2)c1 (some centres not stated) | -1.85 (inactive) and -5.13 (active)
46 | C[C@@H]1CN([C@H](C)CO)C(=O)CCCn2cc(nn2)CO[C@@H]1CN(C)C(=O)Nc1ccc2c(c1)OCO2 | -0.664 (inactive)

Row | SMILES | z-score
47 | O=C(C1CC1)N1CCCCN2[C@H](C1)[C@@H](c1ccc(-c3cccc(F)c3)cc1)[C@@H]2CO | -3.66 (active)
48 | COc1cccc(-c2ccc([C@@H]3[C@@H](C#N)N(C(=O)c4ccccn4)[C@H]3CO)cc2)c1 | -4.27 (active)
49 | O=C(C[C@@H]1CC[C@H]2NC[C@H](O)COC[C@@H]2O1)NCCN1CCCCC1 | 0.878 (inactive)
50 | COc1ccccc1C#Cc1ccc([C@@H]2[C@@H](CO)N(C(=O)C3CC3)[C@H]2C#N)cc1 | -8.33 (active)
51 | CO[C@@H]1CN(C)C(=O)c2cc(NS(=O)(=O)c3cccc(Cl)c3)ccc2OC[C@@H](C)NC[C@@H]1C | -0.0121 (inactive)
52 | O=C(CN1CCOCC1)N1CCCCN2[C@@H](CO)[C@H](c3ccc(-c4ccccc4)cc3)[C@@H]2C1 | -0.926 (inactive)
53 | COc1cccc(S(=O)(=O)N2CCCCN3[C@H](C2)[C@@H](c2ccc(C4=CCCCC4)cc2)[C@@H]3CO)c1 | 2.68 (inactive)
54 | CN(C)C(=O)c1cccc(-c2ccc(C3[C@H]4CNC[C@@H]3N4C(=O)Nc3ccccc3F)cc2)c1 (some centres not stated) | 1.08 (inactive) and 3.82 (inactive)
55 | COc1cccc(S(=O)(=O)N2[C@@H]3CNC[C@H]2C3c2ccc(-c3ccccc3OC)cc2)c1 (some centres not stated) | -0.496 (inactive) and -4.13 (active)
56 | O=C1NCCCOCc2cn(nn2)CC[C@@H]1Cc1ccc(-c2ccccc2)cc1 | -0.0302 (inactive)
57 | CN(C)CC(=O)N1[C@H](C#N)[C@H](c2ccccc2-c2cccc(C(=O)N(C)C)c2)[C@@H]1CO | 4.1 (inactive)
58 | O=C(CN1CCOCC1)N1C[C@@H]2N[C@H](C1)C2c1ccc(-c2ccncc2)cc1 (some centres not stated) | 0.193 (inactive)
59 | CCCNC(=O)N1[C@H](CO)[C@@H](c2ccc(-c3ccc(C(=O)N(C)C)cc3)cc2)[C@@H]1C#N | -1.53 (inactive)
60 | COc1cccc(-c2ccc([C@@H]3[C@@H](CO)N(C(=O)c4ccccn4)[C@H]3C#N)cc2)c1 | -6.41 (active)
61 | COc1ccc2c3c(n(C)c2c1)[C@@H](CO)N(Cc1ccccc1F)CC31CCN(C(=O)C2CCOCC2)CC1 | -2.72 (inactive)
62 | COc1ccc2c3c([nH]c2c1)[C@@H](CO)N(Cc1ccncc1)CC31CN(C(=O)CN(C)C)C1 | -0.567 (inactive)
63 | COc1cccc(-c2ccc(C3[C@H]4CNC[C@@H]3N4C(=O)Nc3ccc(F)cc3)cc2)c1 (some centres not stated) | -0.759 (inactive) and -1.81 (inactive)
64 | N#C[C@@H]1[C@@H](c2ccc(C3=CCCCC3)cc2)[C@@H](CO)N1C(=O)c1cccc(F)c1 | 2.45 (inactive)
65 | Cc1ccc(-c2ccc([C@H]3[C@H]4CN(S(=O)(=O)c5cccc(F)c5)CC(=O)N4[C@H]3CO)cc2)cc1 | 1.96 (inactive)
66 | COCC(=O)N1[C@H](CO)[C@@H](c2ccc(C#Cc3ccccc3F)cc2)[C@@H]1C#N | -3.16 (active)
67 | CC(C)NC(=O)N1[C@H](C#N)[C@@H](c2ccc(-c3ccc(F)cc3)cc2)[C@H]1CO | 2.54 (inactive)
